The panel holds about 79,000 compounds, 15% with a hit somewhere; the sample as a whole holds those more often. Values without a mark were called inactive. Active and inactive are the calls of the source. Rule as the data show it: active = growth inhibition above about 70%; inactive = the rest.
What was measured:
[1] = NCI Yeast Anticancer Drug Screen. Data for the rad50 strain (AID 155);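 also: 0% = growth of vehicle-only cultures of the same strain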; settings: S. cerevisiae rad50 strain growth inhibition, stronger effect = higher value
Outline: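 Cells are treated with compound, grown, and their growth is then scored against vehicle-only cultures of the same repair-deficient yeast strain.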

[2] = NCI Yeast Anticancer Drug Screen. Data for the mec2-1 strain (AID 157); settings: S. cerevisiae mec2-1 strain, stronger effect = higher value
Outline: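 Growth inhibition is read against vehicle-treated controls after compound exposure of the mec2-1 yeast strain, which is defective in DNA damage repair or cell cycle control.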

[3] = NCI Yeast Anticancer Drug Screen. Data for the sgs1 mgt1 strain (AID 161);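 also: 0% = growth of cultures given vehicle only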; settings: S. cerevisiae sgs1 mgt1 strain, stronger effect = higher value
Outline: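 This yeast growth screen uses a strain with defined DNA-repair lesions; compound-treated growth is compared with vehicle-treated growth.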

[4] = NCI Yeast Anticancer Drug Screen. Data for the cln2 rad14 strain (AID 165);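 also: 0% = growth equal to vehicle treated cultures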; settings: S. cerevisiae cln2 rad14 strain, stronger effect = higher value
Outline: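 Growth inhibition, relative to vehicle-treated controls, is the read-out. The test organism is a yeast strain with defined genetic alterations, cln2 rad14.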

[5] = NCI Yeast Anticancer Drug Screen. Data for the bub3 strain (AID 167); settings: S. cerevisiae bub3 mutant strain, stronger effect = higher value
Outline: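 Part of a panel of yeast mutants defective in DNA damage repair or cell cycle regulation. Each strain is grown with compound, and inhibition is calculated relative to solvent-treated cultures.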

[6] = NCI Yeast Anticancer Drug Screen. Data for the mlh1 rad18 strain (AID 175); settings: S. cerevisiae mlh1 rad18 strain growth inhibition, stronger effect = higher value
Outline: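 Cells of a genetically altered yeast strain, deficient in DNA damage repair, were treated with compound. Their growth was then compared with that of vehicle-treated cultures to give inhibition.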

[7] = at 5.0 µM (retest, dose inferred, filed as 0.5)
[8] = at 50.0 µM (retest, dose inferred, filed as 5.0)

Compound	growth inhibition [1, 7]	growth inhibition [1, 8]	growth inhibition ([1]; at 50.0 µM)	growth inhibition [2, 7]	growth inhibition [2, 8]	growth inhibition ([2]; at 50.0 µM)	growth inhibition [3, 7]	growth inhibition [3, 8]	growth inhibition ([3]; at 50.0 µM)	growth inhibition [4, 7]	growth inhibition [4, 8]	growth inhibition ([4]; at 50.0 µM)	growth inhibition [5, 7]	growth inhibition [5, 8]	growth inhibition ([5]; at 50.0 µM)	growth inhibition [6, 7]	growth inhibition [6, 8]	growth inhibition ([6]; at 50.0 µM)
O=C(c1ccccc1)c1ccc(Br)cc1O	-3%	21%	57%	-9%	12%	21.9%	-4%	33%	31.8%	-5%	9%	28.1%	-12%	-11%	38.1%	1%	8%	68.8%
CCCCCCSc1nc2ccc(N=Cc3ccccc3O)cc2s1	90% (active)	89% (active)	81.8% (active)	83% (active)	91% (active)	55.2%	93% (active)	88% (active)	70.3% (active)	58%	65%	48%	55%	86% (active)	15.2%	86% (active)	88% (active)	80.1% (active)
O=C(Oc1ccccc1)c1ccc2ccccc2c1O	-4%	-38%	15.8%	-5%	-35%	6.05%	-5%	-14%	2.7%	-2%	-59%	-47.1%	36%	52%	77.7% (active)	-4%	-27%	4.1%
Cc1ccc(C)c(NC(=O)CCC(=O)CC(=O)c2ccncc2)c1	-4%	12%	-32%	3%	4%	7.45%	8%	4%	16.8%	-4%	3%	1.25%	-7%	4%	10.7%	0%	-1%	24.1%
O=C(Nc1ccccc1[N+](=O)[O-])/C(=N/Nc1cccc(Cl)c1)c1c(O)c2ccccc2oc1=O	29%	29%	87.1% (active)	36%	36%	79.5% (active)	35%	35%	89.5% (active)	11%	11%	43.2%	27%	27%	78.8% (active)	44%	44%	70% (active)
ClC1(Cl)C(Cl)(Cl)C12c1ccccc1-c1ccccc12	14%	94% (active)	98.6% (active)	-26%	97% (active)	98.8% (active)	15%	98% (active)	99% (active)	2%	95% (active)	86.8% (active)	28%	95% (active)	98% (active)	29%	96% (active)	98.6% (active)
C1=C(c2ccccc2)CCc2ccccc21	1%	14%	12.7%	5%	-1%	-11.5%	5%	14%	-1.95%	0%	-14%	50.9%	-3%	3%	2.6%	-4%	3%	1.5%
CCOc1ccccc1NC(=O)/C(Cl)=C(\Cl)C(=O)O	100% (active)	99% (active)	99% (active)	100% (active)	100% (active)	98.3% (active)	100% (active)	100% (active)	95.2% (active)	100% (active)	99% (active)	56.8%	100% (active)	100% (active)	64.4%	100% (active)	100% (active)	76% (active)
CCOC(=O)c1cc(Cl)nc2ccc(OC)cc12	-3%	-30%	0.05%	-3%	-30%	9.35%	-4%	-31%	20.3%	0%	-41%	40.9%	6%	-12%	49.4%	-2%	-25%	15.4%
